Screening results: PubChem BioAssay, The Scripps Research Institute Molecular Screening Center
The list is not random: actives were taken first. Their share in the collection is about 1.1%.
GalR3 antagonist: GalR3 antagonists in HEK293 cells, primary screen, cell-based, fluorescence readout; inhibition, % at 3 µM; Galanin receptor type 3 (Homo sapiens), O60755; HEK293 GalR3-CNG cAMP membrane potential fluorescence; galR3 body fused to GalR1 C-terminus; hit rate 0.44% among 360,000;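 active = inhibition above the screen-wide average plus 3 SD, cut at about 13% in these data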;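 note: forskolin and galanin both at EC90 stimulate the cells; cAMP rise reported by CNG channel membrane potential dye signal; 0% = forskolin plus galanin with DMSO and 100% = forskolin alone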
SRC1 inh: SRC1 coactivator transcriptional activity inhibitors, primary screen, cell-based, luminescence; Nuclear receptor coactivator 1 (Homo sapiens), Q15788; HEK293 GAL4-SRC1 luciferase reporter; inhibition, % at 3.6 µM; hit rate 0.12% among 360,000;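 active = inhibition above the campaign mean plus 3 SD, with each screening campaign given its own cutoff, cut at about 60% in these data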;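 note: 0% = DMSO treated cells and 100% = gossypol at 36 µM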
SRC3 inh: SRC3 coactivator transcriptional activity inhibitors, primary screen, cell-based, luminescence | hit rate 0.17% among 360,000 | inhibition, % at 3.6 µM | Nuclear receptor coactivator 3 (Homo sapiens), Q9Y6Q9 | HEK293 GAL4-SRC3 luciferase reporter | AID 588352, 2011;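 active = inhibition above a per-campaign cutoff, the mean of all compounds plus 3 SD, cut at about 60% in these data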;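 note: 0% = DMSO-treated cells and 100% = gossypol-treated cells at 36 µM; higher means less SRC3-driven luciferase light from the GAL4 reporter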
NR2F2 inh: NR2F2 transcriptional activity inhibitors, primary screen, cell-based, luciferase reporter, HEK293T, luminescence; COUP transcription factor 2 (Homo sapiens), P24468; HEK293T NGFI-A luciferase reporter; inhibition, % at 8.6 µM; hit rate 0.7% among 370,000;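 active = inhibition above a per-plate cutoff, mean inhibition of test wells between control levels plus 3 SD, cut at about 38% in these data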;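 note: cells cotransfected with COUP-TFII expression vector driving the NGFI-A reporter; 0% = median of COUP-TF2 test wells and 100% = reporter-only cells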
Target sequence (P24468 whole entry, looked up): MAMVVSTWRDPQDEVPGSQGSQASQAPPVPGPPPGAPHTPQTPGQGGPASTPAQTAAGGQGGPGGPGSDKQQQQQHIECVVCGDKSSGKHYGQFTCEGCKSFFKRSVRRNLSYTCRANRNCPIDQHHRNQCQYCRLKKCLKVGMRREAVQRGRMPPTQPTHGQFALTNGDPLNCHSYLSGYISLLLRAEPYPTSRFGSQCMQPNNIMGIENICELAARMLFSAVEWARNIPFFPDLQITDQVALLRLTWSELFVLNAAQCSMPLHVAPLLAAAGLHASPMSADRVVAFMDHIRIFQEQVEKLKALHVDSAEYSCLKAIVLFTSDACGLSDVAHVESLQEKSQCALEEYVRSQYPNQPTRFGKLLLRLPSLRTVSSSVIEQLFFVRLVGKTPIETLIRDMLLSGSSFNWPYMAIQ
SRC2 inh: inhibition of GAL4-SRC2 driven luciferase reporter, primary screen, SRC2 inhibitor project, cell-based, luminescence; Nuclear receptor coactivator 2 (Homo sapiens), Q15596; HEK293 GAL4-SRC2 luciferase reporter; inhibition, % at 9 µM; hit rate 0.17% among 370,000; AID 651957, 2012;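 active = inhibition above the mean inhibition of all tested compounds plus 3 SD, set per campaign, cut at about 52% in these data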;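 note: 0% = DMSO treated cells and 100% = cells given Gossypol at 36 µM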
NR5A2 inv ag: LRH-1 (NR5A2) inverse agonists, primary screen, cell-based, luminescence, HEK293T, StAR-luciferase reporter; LRH-1 transfected, 24 h; inhibition, % at 3.6 µM; Nuclear receptor subfamily 5 group A member 2 (Homo sapiens), O00482; AID 602396, 2012; hit rate 0.13% among 360,000;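 active = inhibition above the mean inhibition of all tested compounds plus 3 SD, cut at about 73% in these data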;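 note: 0% = DMSO wells and 100% = reporter-only cells lacking LRH-1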
Gal4-VP16 ctr: Gal4-VP16 luciferase reporter inhibitors, counter-screen for COUP-TFII antagonist project, cell-based, luminescence, HEK293. inhibition, % at 8.5 µM. shares compounds with NR2F2 inh. hit rate 25% among 2,500; in the data active = inhibition above about 13%
NR2F2 inh conf: NR2F2 transcriptional activity inhibitors, confirmation, cell-based, luciferase reporter, HEK293, triplicate; shares compounds with NR2F2 inh; HEK293 NGFI-A luciferase reporter, luminescence; inhibition, % at 8.5 µM; hit rate 45% among 2,500;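 active = mean inhibition over three repeats above a set limit taken from the earlier primary screen, cut at about 38% in these data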;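 note: 100% = cells given the luciferase reporter alone without the COUP-TF2 vector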
Active calls of the source: *.

O=C(c1ccccc1)c1nn(-c2ccc(Cl)cc2)c(=O)cc1C(F)(F)F was read as GalR3 antagonist 2, SRC1 inh 26, SRC3 inh 64*, NR2F2 inh 40*, SRC2 inh 69*, NR5A2 inv ag 85*, Gal4-VP16 ctr 50* and NR2F2 inh conf 62*.
For CC(C)c1ccc(CC(=O)N2CCC2(C)C(=O)NCC(C)(C)C)cc1 (stereo not drawn) the results were GalR3 antagonist -7, SRC1 inh 7, SRC3 inh 1, NR2F2 inh 3, SRC2 inh 19 and NR5A2 inv ag 11.
For Cc1nc2ccccn2c1C(=O)NC1CCCc2ccccc21 (stereo not drawn) the results were GalR3 antagonist -9, SRC1 inh 19, SRC3 inh 19, NR2F2 inh 42*, SRC2 inh 18, NR5A2 inv ag 27, Gal4-VP16 ctr 4 and NR2F2 inh conf 37.
Screening COc1cccc(NS(=O)(=O)c2ccc3c(c2)N(C(C)=O)CCS3)c1 returned GalR3 antagonist -9, SRC1 inh -1, SRC3 inh -1, NR2F2 inh -1, SRC2 inh 9 and NR5A2 inv ag -3.
For CSc1ccc(CN(C)C(=O)c2cc(S(=O)(=O)NCc3ccccc3)ccc2C)cc1 the results were GalR3 antagonist -5, SRC1 inh 9, SRC3 inh -4, NR2F2 inh 53*, SRC2 inh 7, NR5A2 inv ag 18, Gal4-VP16 ctr -5 and NR2F2 inh conf 9.
For COc1cc(/C=C/C(=O)Nc2ccc(OC)c(S(=O)(=O)N3CCOCC3)c2)ccc1OC(F)F the results were GalR3 antagonist -2, SRC1 inh 13, SRC3 inh 29, NR2F2 inh 38*, SRC2 inh 35, NR5A2 inv ag 17, Gal4-VP16 ctr 13* and NR2F2 inh conf 31.
Screening O=C(Nc1cccc(S(=O)(=O)Nc2ccccc2Cl)c1)c1ccc(Cl)nc1 returned GalR3 antagonist 0, SRC1 inh 33, SRC3 inh 43, NR2F2 inh 47*, SRC2 inh 16, NR5A2 inv ag 41, Gal4-VP16 ctr 10 and NR2F2 inh conf 40*.
For Cc1cc(C)c(C#N)c(SCC(=O)c2ccccc2)n1 the results were GalR3 antagonist -5, SRC1 inh -25, SRC3 inh -39, NR2F2 inh 8, SRC2 inh 5 and NR5A2 inv ag 16.
For COc1ccc(/C=C/c2cc(-c3ccc(C)cc3)o[n+]2C)cc1 the results were GalR3 antagonist -4, SRC1 inh 55, SRC3 inh 71*, NR2F2 inh 67*, SRC2 inh 13, NR5A2 inv ag 94*, Gal4-VP16 ctr 37* and NR2F2 inh conf 66*.
O=C(Nc1ccc(C(O)(C(F)(F)F)C(F)(F)F)cc1)c1c(F)cccc1F was read as NR2F2 inh -1.
For Cc1ccc(OCCn2c(CCNC(=O)C3CCCCC3)nc3ccccc32)cc1 the results were NR2F2 inh 15.
For Nn1c(SCC(=O)Nc2ccccc2-c2ccccc2)nnc1-c1n[nH]c2c1CCC2 the results were NR2F2 inh 6 and SRC2 inh 8.
CN(CCOC(=O)CC1C=CCC1)C1CN(Cc2cn(Cc3ccccc3Cl)nn2)S(=O)(=O)C1 (stereo not drawn) was read as NR2F2 inh -12 and SRC2 inh -16.
For O=C(c1cc2nc(-c3ccc(F)cc3)cc(C(F)(F)F)n2n1)N1CCCCC1c1cccnc1 (stereo not drawn) the results were GalR3 antagonist 0, SRC1 inh 13, SRC3 inh 27, NR2F2 inh 41*, SRC2 inh 10, NR5A2 inv ag 10, Gal4-VP16 ctr 9 and NR2F2 inh conf 57*.
`O=C1N2CCc3ccccc3C2CS(=O)(=O)N1Cc1ccc(F)cc1` (stereo not drawn) gave NR2F2 inh 3 and SRC2 inh -15.
For Cc1ccc(NC(=O)c2cc(S(=O)(=O)NCCC3=CCCCC3)ccc2F)cc1 the results were GalR3 antagonist -7, SRC1 inh 21, SRC3 inh 22, NR2F2 inh 61*, SRC2 inh 31, NR5A2 inv ag 38, Gal4-VP16 ctr 3 and NR2F2 inh conf 33.
Screening O=S1(=O)c2ccc(Br)cc2OC[C@H](Cc2ccccc2)N1Cc1cn(Cc2ccc(F)cc2)nn1 returned NR2F2 inh -1 and SRC2 inh -5.
Screening COC(=O)[C@]12C[C@H](CC(=O)N3CCCCC3)C(=O)N(Cc3ccccc3)C1=C[C@H](COCc1ccccc1)O[C@@H]2C returned NR2F2 inh 15 and SRC2 inh 3.
For CCN(CC)S(=O)(=O)c1ccc(N2CCOCC2)c(NC(=O)c2ccccc2)c1 the results were GalR3 antagonist -1, SRC1 inh 1, SRC3 inh 3, NR2F2 inh 1, SRC2 inh 5 and NR5A2 inv ag 1.
O=C(NC1CCCCN(Cc2ccc(OC(F)(F)F)cc2)C1=O)c1cccc(F)c1 (stereo not drawn) was read as NR2F2 inh 12 and SRC2 inh -4.
Screening CN(Cc1ccccc1)C(=O)c1ccc(NC(=O)Cc2ccc(NC(=O)C3CCCN(C(=O)CCc4ccccc4)C3)cc2)cc1 (stereo not drawn) returned GalR3 antagonist -8, SRC1 inh 25, SRC3 inh 23, NR2F2 inh 75*, SRC2 inh 8, NR5A2 inv ag 42, Gal4-VP16 ctr 8 and NR2F2 inh conf 70*.
Screening CCCC1CCC2(CCCN2CCOC(=S)Nc2ccccc2OC)CC1 (stereo not drawn) returned NR2F2 inh 51*, Gal4-VP16 ctr 2 and NR2F2 inh conf 8.
Screening Cc1cc(C)c(S(=O)(=O)c2ccc(Cl)cc2)c(Cl)n1 returned GalR3 antagonist -3, SRC1 inh 8, SRC3 inh 23, NR2F2 inh -14, SRC2 inh -6 and NR5A2 inv ag -10.
